C diff growth: inhibitors of Clostridium difficile growth; Clostridium difficile clinical isolate growth, OD600, 24 h; hits give low values; growth activity, negative = inhibition, % at 16 µg/mL (by protocol); actives 0.25% (n = 86,000);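 active = mean growth activity at or below -80% and every replicate also at or below -80%; inconclusive = mean at or below -80% but some replicate above -80%; inactive = mean growth activity above -80%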
T cruzi growth-1: T. cruzi proliferation inhibition. inhibition, % at 8.34 µM. AID 624255. T. cruzi beta-gal in NIH3T3, GalScreen luminescence, 90 h. actives 5.9% (n = 77,000);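 active = mean inhibition above about 93%, with at least 55% of replicates each passing it, limit read from the data, passing the limit was not always enough; inconclusive = only one of those two conditions holds; inactive = neither condition holds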
Pf Dd2 inh: P. falciparum Dd2 growth inhibition; SYBR Green, 72 h; hits give low values; actives 2.3% (n = 94,000); activity change, % at 10 µM; in the data active = activity change below about -80%; inconclusive = no clear call, values can overlap the other calls
T cruzi growth-2: blocks T. cruzi growth in NIH3T3 host cells | actives 72% (n = 5,600) | T. cruzi beta-gal in NIH3T3, GalScreen luminescence, 90 h | shares compounds with T cruzi growth-1 | inhibition, % at 8.35 µM | AID 651739;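 active = mean replicate inhibition above about 95% and at least 55% of replicates individually reaching it, limit read from the data; inconclusive = only one of the two criteria is met; inactive = neither criterion is met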
T cruzi growth-3: inhibitors of T. cruzi proliferation | actives 21% (n = 5,600) | T. cruzi beta-gal in NIH3T3, GalScreen luminescence, 90 h | shares compounds with T cruzi growth-1 | inhibition, % at 2.09 µM;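 active = mean inhibition above about 95%, with at least 55% of replicates also reaching it, limit read from the data; inconclusive = meets just one of the two conditions; inactive = meets neither condition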
3T3 cytotox: cytotoxicity in mouse NIH/3T3 fibroblasts. cytotoxicity (signal decrease), % at 8.35 µM. actives 14% (n = 5,600). shares compounds with T cruzi growth-1. AID 651742. NIH/3T3 viability, CellTiter-Glo ATP luminescence, 90 h;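 active = mean signal decrease across replicates above about 35% based on untreated-well scatter, with enough replicates individually passing, limit read from the data; inconclusive = no rule stated though some were filed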
3T3 cytotox 2: kills mouse NIH/3T3 fibroblasts; shares compounds with T cruzi growth-1; NIH/3T3 viability, CellTiter-Glo ATP luminescence, 90 h; inhibition, % at 24.9 µM; actives 56% (n = 5,600); AID 651744;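 active = mean loss of cell viability signal at or above a set limit, and enough replicates individually reaching it; inconclusive = meets only the mean limit or only the replicate share; inactive = meets neither condition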
Hits are given with their value; - = inactive; ? = inconclusive; . = no result given. An excerpt weighted towards active compounds, which were near 6.7% of everything screened.

SMILES	C diff growth	T cruzi growth-1	Pf Dd2 inh	T cruzi growth-2	T cruzi growth-3	3T3 cytotox	3T3 cytotox 2
CN1C[C@@H](O)COC[C@@H]2O[C@@H](CC(=O)N3CCN(c4ccccc4)CC3)CC[C@H]21	-	-	-	.	.	.	.
C[C@H](CO)N1C[C@H](C)[C@H](CN(C)Cc2ccc3c(c2)OCO3)Oc2ncc(-c3ccccc3)cc2C1=O	-	-	-	.	.	.	.
C[C@H](CO)N1C[C@H](C)[C@H](CN(C)Cc2ccc3c(c2)OCO3)OCCCC[C@H](C)Oc2ccc(NC(=O)Nc3cccc4ccccc34)cc2C1=O	.	107	-	104	97	-	45
C[C@@H]1CN([C@H](C)CO)C(=O)c2ccccc2-c2ccccc2CO[C@@H]1CN(C)S(=O)(=O)c1ccc(Cl)cc1	-	-	-	.	.	.	.
C[C@@H]1CCCCO[C@@H](CN(C)Cc2ccc(Cl)c(Cl)c2)[C@H](C)CN([C@@H](C)CO)C(=O)c2cc(NS(=O)(=O)c3ccccc3)ccc2O1	-	-	-	.	.	.	.
O=S(=O)(N[C@H]1CC[C@H](CCn2cc(C3(O)CCCC3)nn2)O[C@H]1CO)c1ccc(F)cc1	-	-	-	.	.	.	.
O=C(Nc1ccc2c(c1)OCO2)N[C@@H]1CC[C@H](CCNC(=O)C2CCOCC2)O[C@@H]1CO	-	.	.	.	.	.	.
C[C@H](CO)N1C[C@H](C)[C@@H](CN(C)S(=O)(=O)c2ccccc2)Oc2cc(-c3cccc(F)c3)ccc2S1(=O)=O	-	115.2	-	101.0	-	-	28.9
Cc1cccc(S(=O)(=O)N2CCCCN3[C@H](CO)[C@H](c4ccc(-c5ccncc5)cc4)[C@H]3C2)c1	-	110	-	107	-	-	37
Cc1ccc(S(=O)(=O)N(C)C[C@@H]2OCCCC[C@H](C)Oc3ccc(NC(=O)Cc4ccccc4)cc3C(=O)N([C@@H](C)CO)C[C@H]2C)cc1	.	-	-	.	.	.	.
O=S(=O)(c1ccccc1)N1CCCCN2[C@H](C1)[C@@H](c1ccc(C#Cc3cccnc3)cc1)[C@@H]2CO	-	?	-	?	-	-	-
C[C@@H]1CCCCO[C@H](CN(C)C(=O)Nc2ccc3c(c2)OCO3)[C@H](C)CN([C@H](C)CO)C(=O)c2cc(NS(=O)(=O)c3cn(C)cn3)ccc2O1	-	-	-	.	.	.	.
C[C@H](CO)N1C[C@H](C)[C@@H](CN(C)C(=O)Nc2ccc3c(c2)OCO3)Oc2cc(C#Cc3ccncc3)ccc2S1(=O)=O	-	-	-	.	.	.	.
C[C@H](CO)N1C[C@H](C)[C@H](CN(C)S(=O)(=O)c2ccc(F)cc2)OCCCC[C@H](C)Oc2ccc(NC(=O)Nc3ccc4c(c3)OCO4)cc2C1=O	-	106	-	109	-	-	-
O=C(Nc1ccccc1)N1CCCCN2[C@H](CO)[C@H](c3ccc(C#Cc4ccccc4)cc3)[C@@H]2C1	-	-	-	.	.	.	.
Cc1ccc(S(=O)(=O)N(C)C[C@H]2OCCCC[C@H](C)Oc3ccc(NC(=O)Nc4ccc(F)cc4)cc3C(=O)N([C@H](C)CO)C[C@@H]2C)cc1	.	.	-	.	.	.	.
C[C@@H]1CCCCO[C@@H](CN(C)Cc2ccc3c(c2)OCO3)[C@@H](C)CN([C@@H](C)CO)C(=O)c2cc(NC(=O)Cc3ccccc3)ccc2O1	-	-	-	.	.	.	.
C[C@H]1CN([C@@H](C)CO)S(=O)(=O)c2ccc(C#CC3CC3)cc2O[C@H]1CN(C)Cc1cccc(F)c1	-	.	-	.	.	.	.
CNC[C@@H]1Oc2cc(C#Cc3ccccc3OC)ccc2S(=O)(=O)N([C@H](C)CO)C[C@H]1C	-	102	.	102	-	-	103
C[C@H]1CN([C@@H](C)CO)S(=O)(=O)c2ccc(C#CC3(O)CCCC3)cc2O[C@@H]1CN(C)C(=O)Nc1ccccc1	-	-	-	.	.	.	.
CC(C)C#Cc1ccc([C@H]2[C@@H](CO)N3CCCCN(C(=O)NC(C)C)C[C@@H]23)cc1	-	-	-	.	.	.	.
CCC(=O)N1CC(=O)N2[C@@H](CO)[C@H](c3ccc(C#Cc4cccc(OC)c4)cc3)[C@@H]2C1	-	.	-	.	.	.	.
O=C(N[C@H]1CC[C@@H](CCNC(=O)c2ccccc2F)O[C@H]1CO)c1cnccn1	.	-	-	.	.	.	.
Cc1noc(C)c1NC(=O)N(C)C[C@H]1OCCCC[C@@H](C)Oc2ccc(NS(=O)(=O)c3cccs3)cc2C(=O)N([C@H](C)CO)C[C@@H]1C	-	-	-	.	.	.	.
CCCNC(=O)N1[C@@H]2Cn3c(ccc(-c4cccc(OC)c4)c3=O)[C@H]1[C@@H](C(=O)NC1CCC1)[C@@H]2CO	-	-	.	.	.	.	.
SMILES	C diff growth	T cruzi growth-1	Pf Dd2 inh	T cruzi growth-2	T cruzi growth-3	3T3 cytotox	3T3 cytotox 2
CC(C)CC#Cc1ccc2c(c1)O[C@@H](CN(C)C(=O)c1cccc(F)c1)[C@@H](C)CN([C@H](C)CO)S2(=O)=O	-	120	-	99	-	-	106
COCC#Cc1ccc([C@@H]2[C@@H](CO)N3C(=O)CN(C(=O)C4CCCC4)C[C@H]23)cc1	-	.	-	.	.	.	.
COCC(=O)N1CC[C@@H]2[C@H]1c1cc(-c3cccc(OC)c3)ccc1N(C)[C@@H]2CO	-	117	-	107	-	-	-
CC(=O)N(C)C[C@H]1Oc2cc(C#Cc3ccccc3F)ccc2S(=O)(=O)N([C@H](C)CO)C[C@H]1C	-	-	-	.	.	.	.
CCCNC(=O)N[C@@H]1CC[C@@H](CC(=O)NC2CCC2)O[C@H]1CO	.	-	-	.	.	.	.
C[C@H](CO)N1C[C@H](C)[C@@H](CN(C)CC2CCCCC2)Oc2c(NS(=O)(=O)c3cn(C)cn3)cccc2C1=O	-	103	-	-	-	-	-
N#C[C@H]1[C@H](c2ccc(C#CC3CC3)cc2)[C@@H](CO)N1S(=O)(=O)c1ccccc1	-	97	-	100	103	-	-
N#C[C@@H]1[C@@H](c2ccc(-c3cncnc3)cc2)[C@H](CO)N1C(=O)C1CCOCC1	-	100	-	-	-	-	-
C[C@H](CO)N1C[C@H](C)[C@H](CN(C)Cc2ccc(C(F)(F)F)cc2)Oc2c(NC(=O)NC3CCCCC3)cccc2C1=O	-	-	-	.	.	.	.
C[C@H](CO)N1C[C@H](C)[C@@H](CN(C)Cc2ccc(Cl)c(Cl)c2)Oc2c(NC(=O)CCCCCC(=O)Nc3ccccc3N)cccc2C1=O	-	.	-	.	.	.	.
C[C@@H]1CN([C@@H](C)CO)C(=O)c2cccc(NC(=O)Nc3ccc(C(F)(F)F)cc3)c2O[C@@H]1CN(C)Cc1ccc(Cl)c(Cl)c1	-	?	-	108	-	-	100
CN(C)C(=O)c1cccc(-c2ccc([C@@H]3[C@@H](CO)N4CCCCN(CCC(F)(F)F)C[C@@H]34)cc2)c1	-	-	-	.	.	.	.
C[C@H]1CN([C@@H](C)CO)C(=O)Cc2cc(N(C)C)ccc2O[C@@H]1CN(C)Cc1ccc(C(F)(F)F)cc1	-	119	-	111	-	-	-
O=C(c1ccc(F)cc1)N1CCCCN2[C@@H](CO)[C@H](c3ccc(-c4ccc(F)cc4)cc3)[C@@H]2C1	-	104	-	-	-	44	106
COc1cccc(C#Cc2ccc([C@@H]3[C@@H](CO)N(C(=O)C4CCCCC4)[C@H]3C#N)cc2)c1	-	-	-	.	.	.	.
